Results: PubChem BioAssay (EPA / NIEHS)
Results filed as inconclusive are left out. Activity calls are given as the source filed them. Rule for the calls, unless noted: active = hit-call score of the fitted dose curve at least 0.9, where 1 is the maximum; inactive = score below 0.9.

Columns and labels:
[1] = target: Nuclear respiratory factor 1 (Homo sapiens) (UniProt Q16656); experiment: ATG_NRF1_CIS: Attagene CIS-FACTORIAL HepG2 Assay for human Nuclear Respiratory Factor 1 (NRF1) Orphan Gene (AID 2282987); conditions: HepG2 NRF1 cis-element reporter, Attagene multiplex; actives raise or lower the signal
How it was run: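 Reporter mRNA induction or loss in HepG2 cells after 24 h dosing; cis-regulated reporter constructs report endogenous transcription-factor activity. Quantified by RT-PCR/capillary electrophoresis fluorescence, DMSO-referenced.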

[2] = target: Myc proto-oncogene protein (Homo sapiens) (UniProt P01106); experiment: ATG_Myc_CIS: Attagene CIS-FACTORIAL HepG2 Assay for human Myelocytomatosis (Myc) Proto-Oncogene Transcription Factor (AID 2282990); conditions: HepG2, Attagene cis-reporter transcription factor activity; actives raise or lower the signal
How it was run: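 Transiently transfected HepG2 cells bearing cis-promoter reporter units for endogenous transcription factors; 24 h exposure. Reporter mRNA measured by RT-PCR, 6-FAM primer extension, HpaI cut and capillary electrophoresis; bidirectional fit relative to DMSO.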

[3] = ATG_NF_kB_CIS: Attagene CIS-FACTORIAL HepG2 Assay for human Nuclear Factor Kappa B (NF-kB) (AID 2282991); conditions: HepG2 Attagene cis-factorial NF-kB reporter mRNA; actives raise or lower the signal
How it was run: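 DMSO served as negative control and baseline for bidirectional curve fitting. Transiently transfected HepG2 cells were dosed for 24 h, then reporter transcripts were measured by RT-PCR with capillary electrophoresis detection.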

[4] = ATG_NRF2_ARE_CIS: Attagene CIS-FACTORIAL HepG2 Assay for human Nuclear Factor Erythroid 2 Related Factor 2 (NFR2) response to Antioxidant Response Elements (ARE) (AID 2282992); conditions: HepG2 Attagene ARE/NRF2 reporter, transcription factor activity; actives raise or lower the signal;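 for AC50: reporter mRNA level measured by RT-PCR and capillary electrophoresis fluorescence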
How it was run: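 Multiplexed reporter mRNA profiling in HepG2 after a 24 h chemical exposure. Curves fitted in both directions relative to DMSO negative control.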

[5] = ATG_Oct_MLP_CIS: Attagene CIS-FACTORIAL HepG2 Assay for human Octamer-Binding Transcription Factor (Oct) (AID 2282993); conditions: HepG2 Attagene cis-factorial Oct reporter, mRNA; actives raise or lower the signal
How it was run: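 Read-out: reporter mRNA via RT-PCR plus capillary electrophoresis of 6-FAM-labelled fragments. Transiently transfected HepG2, 24 h exposure, endogenous TF activity on cis elements. Gain or loss of signal fitted relative to DMSO.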

[6] = target: Cellular tumor antigen p53 (Homo sapiens) (UniProt P04637); experiment: ATG_p53_CIS: Attagene CIS-FACTORIAL HepG2 Assay for human p53 Transcription Factor (AID 2282994); conditions: HepG2 p53 cis-element reporter, Attagene mRNA; actives raise or lower the signal
How it was run: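 Multiplexed reporter mRNA assay in human HepG2 liver cells; cis-regulated units report endogenous factor activity. Values come from bidirectional curve fitting against DMSO negative control after 24 h treatment.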

[7] = BSK_3C_TissueFactor: BioMAP Diversity Plus: 3C Assay for Tissue Factor Biomarker Activity (AID 2282997); conditions: BioMAP 3C HUVEC, tissue factor biomarker readout; actives raise or lower the signal
How it was run: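 HUVEC were treated 24 h, then surface tissue factor measured by ELISA and fitted bidirectionally against DMSO. Parallel SRB total-protein staining assessed overt cytotoxicity at the same time point.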

[8] = BSK_3C_uPAR: BioMAP Diversity Plus: 3C Assay for Urokinase-type plasminogen activator receptor (uPAR) Biomarker Activity (AID 2282998); conditions: BioMAP 3C HUVEC, uPAR biomarker ELISA; actives raise or lower the signal
How it was run: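 HUVEC primary cells; 24 h post-dose; uPAR by ELISA; gain or loss of signal fitted bidirectionally vs DMSO baseline.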

[9] = BSK_3C_VCAM1: BioMAP Diversity Plus: 3C Assay for Vascular cell adhesion molecule 1 (VCAM1) Biomarker Activity (AID 2282999); conditions: BioMAP 3C HUVEC, VCAM1 ELISA, cytokine-stimulated; actives raise or lower the signal
How it was run: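 Human umbilical vein endothelial cells (3C system), biomarker read by ELISA 24 h after dosing; bidirectional fit against DMSO baseline. Cytotoxicity tracked by SRB total-protein staining in parallel cultures at biomarker time.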

[10] = BSK_4H_Eotaxin3: BioMAP Diversity Plus: 4H Assay for Eotaxin 3 Biomarker Activity (AID 2283000); conditions: primary human endothelial cells (HUVEC); actives raise or lower the signal
How it was run: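 Eotaxin-3 (CCL26) levels were measured by ELISA in HUVEC primary cultures 24 h post-dosing. Gain or loss of signal was fitted in both directions, with DMSO serving as baseline and negative control.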

[11] = target: human Peroxisome Proliferator-activated Receptor alpha (PPARa), PPARA (gene 5465) (UniProt Q07869); experiment: ATG_PPARa_TRANS: Attagene TRANS-FACTORIAL HepG2 Assay for human Peroxisome Proliferator-activated Receptor alpha (PPARa) (AID 2283001; active = hit-call score of the fitted dose curve at least 0.9, where 1 is the maximum)
How it was run: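 Measures transcriptional activity of an exogenous chimeric PPARa-Gal4 protein in transiently transfected HepG2 cells after 24 h dosing. Reporter mRNA quantified via RT-PCR and capillary electrophoresis; DMSO served as negative control.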

[12] = target: human Peroxisome Proliferator-activated Receptor delta (PPARd), PPARD (gene 5467) (UniProt Q03181); experiment: ATG_PPARd_TRANS: Attagene TRANS-FACTORIAL HepG2 Assay for human Peroxisome Proliferator-activated Receptor delta (PPARd) (AID 2283002; active = hit-call score of the fitted dose curve at least 0.9, where 1 is the maximum)
How it was run: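 HepG2 cells transiently transfected with GAL4-UAS multiplexed reporter units driven by exogenous chimeric NR-GAL4 proteins; 24 h compound exposure. Reporter mRNA measured by RT-PCR, 6-FAM primer extension, HpaI digestion and capillary electrophoresis; gain of signal fitted relative to DMSO.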

[13] = read-out: Intercellular Adhesion Molecule 1 (ICAM1), ICAM1 (gene 3383); experiment: BSK_3C_ICAM1: BioMAP Diversity Plus: 3C Assay for Intercellular Adhesion Molecule 1 (ICAM1) Biomarker Activity (AID 2283003); conditions: primary human endothelial cells (HUVEC); actives raise or lower the signal
How it was run: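 Human vascular endothelial primary cells, 3C conditions, 24 h treatment. ICAM-1 by ELISA.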

[14] = target: human Retinoic Acid Receptor beta (RARb), RARB (gene 5915) (UniProt P10826); experiment: ATG_RARb_TRANS: Attagene TRANS-FACTORIAL HepG2 Assay for human Retinoic Acid Receptor beta (AID 2283004; active = hit-call score of the fitted dose curve at least 0.9, where 1 is the maximum)
How it was run: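 HepG2 cells were transiently transfected with GAL4-UAS reporter units that report activity of exogenous chimeric NR-Gal4 proteins, then exposed to compound for 24 h. Reporter mRNA was quantified by RT-PCR with capillary electrophoresis fluorescence, as gain of signal over DMSO.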

[15] = target: Retinoic acid receptor alpha (Homo sapiens) (UniProt P10276); experiment: ATG_RARa_TRANS: Attagene TRANS-FACTORIAL HepG2 Assay for human Retinoic Acid Receptor alpha (RARa) (AID 2283005; active = hit-call score of the fitted dose curve at least 0.9, where 1 is the maximum;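 for AC50: potency for increased reporter signal meaning RARa activation over DMSO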)
How it was run: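 HepG2 transiently transfected with multiplex GAL4-UAS reporter units including a human RARa–GAL4 chimera; 24 h compound exposure. Reporter mRNA quantified by RT-PCR, 6-FAM labeling and capillary electrophoresis; gain of signal versus DMSO.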

[16] = BSK_3C_Proliferation: Cell Proliferation Assessment in the BioMAP Diversity Plus: 3C Assay (AID 2283006); conditions: primary human endothelial cells (HUVEC);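 for AC50: potency may reflect either rise or fall in cell number versus DMSO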
How it was run: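 Proliferation of human vascular endothelial primary cells after 48 h dosing, quantified as SRB-stained protein at 560 nm relative to DMSO.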

[17] = target: Nuclear receptor subfamily 1 group I member 2 (Homo sapiens) (UniProt O75469); experiment: ATG_PXR_TRANS: Attagene TRANS-FACTORIAL HepG2 Assay for human Pregnane X Receptor (PXR) (AID 2283008; active = hit-call score of the fitted dose curve at least 0.9, where 1 is the maximum)
How it was run: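 Measures mRNA induction of a GAL4-UAS-driven reporter in human HepG2 cells transiently expressing PXR fused to Gal4, following 24 h treatment. DMSO served as negative control and baseline.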

[18] = target: human Retinoic Acid Receptor gamma (RARg), RARG (gene 5916) (UniProt P13631); experiment: ATG_RARg_TRANS: Attagene TRANS-FACTORIAL HepG2 Assay for human Retinoic Acid Receptor gamma (RARg) (AID 2283009; active = hit-call score of the fitted dose curve at least 0.9, where 1 is the maximum)
How it was run: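 HepG2, RARg-GAL4 TRANS system, 24 h exposure; reporter mRNA by RT-PCR + CE fluorescence; increase over DMSO.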

[19] = ATG_NFI_CIS: Attagene CIS-FACTORIAL HepG2 Assay for human Nuclear Factor I (NFI) (AID 2282989); conditions: HepG2 cis-regulatory reporter, NFI response element transcription; actives raise or lower the signal
How it was run: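 Read-out: reporter mRNA via RT-PCR plus capillary electrophoresis with fluorescence detection. Transiently transfected HepG2 (endogenous TF activity on cis promoters), 24 h compound exposure; gain or loss of signal fitted against DMSO.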

[20] = target: Peroxisome proliferator-activated receptor gamma (Homo sapiens) (UniProt P37231); experiment: ATG_PPARg_TRANS: Attagene TRANS-FACTORIAL HepG2 Assay for human Peroxisome Proliferator-activated Receptor-gamma (PPARg) (AID 2283007; active = hit-call score of the fitted dose curve at least 0.9, where 1 is the maximum)
How it was run: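 Chimeric NR-Gal4 transactivation is measured in transiently transfected HepG2 cells by reporter mRNA induction at 24 h. Detection uses RT-PCR with fluorescent labelling and capillary electrophoresis; DMSO defines baseline.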

Measured: AC50

Chain of human Retinoic Acid Receptor gamma (RARg), RARG (gene 5916) (P13631 whole entry, looked up, the tested form may be a part): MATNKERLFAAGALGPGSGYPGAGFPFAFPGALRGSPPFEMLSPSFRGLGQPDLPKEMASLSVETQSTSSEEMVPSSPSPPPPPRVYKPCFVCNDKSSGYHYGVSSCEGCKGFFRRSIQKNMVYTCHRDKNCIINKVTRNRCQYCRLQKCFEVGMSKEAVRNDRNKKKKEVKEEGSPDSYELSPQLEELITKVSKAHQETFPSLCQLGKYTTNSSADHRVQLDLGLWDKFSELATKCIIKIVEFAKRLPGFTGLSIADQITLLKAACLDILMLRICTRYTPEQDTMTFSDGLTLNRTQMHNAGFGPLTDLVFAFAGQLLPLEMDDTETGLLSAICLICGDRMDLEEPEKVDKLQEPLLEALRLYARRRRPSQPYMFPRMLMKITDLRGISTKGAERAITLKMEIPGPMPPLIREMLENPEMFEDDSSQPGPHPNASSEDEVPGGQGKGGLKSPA
Chain of human Peroxisome Proliferator-activated Receptor delta (PPARd), PPARD (gene 5467) (Q03181 whole entry, looked up, the tested form may be a part): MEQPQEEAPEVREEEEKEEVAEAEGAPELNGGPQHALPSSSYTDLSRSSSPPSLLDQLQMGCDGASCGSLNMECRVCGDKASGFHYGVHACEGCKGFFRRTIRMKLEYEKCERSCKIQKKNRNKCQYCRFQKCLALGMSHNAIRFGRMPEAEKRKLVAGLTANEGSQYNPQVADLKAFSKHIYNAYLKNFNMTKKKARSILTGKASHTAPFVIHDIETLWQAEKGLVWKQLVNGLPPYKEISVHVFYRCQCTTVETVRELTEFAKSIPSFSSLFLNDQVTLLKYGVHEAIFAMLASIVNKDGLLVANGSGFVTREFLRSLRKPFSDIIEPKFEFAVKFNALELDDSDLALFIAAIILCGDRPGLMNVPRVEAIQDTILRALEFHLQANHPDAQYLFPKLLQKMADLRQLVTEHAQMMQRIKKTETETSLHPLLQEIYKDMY
Chain of Retinoic acid receptor alpha (Homo sapiens) (P10276 whole entry, looked up, the tested form may be a part): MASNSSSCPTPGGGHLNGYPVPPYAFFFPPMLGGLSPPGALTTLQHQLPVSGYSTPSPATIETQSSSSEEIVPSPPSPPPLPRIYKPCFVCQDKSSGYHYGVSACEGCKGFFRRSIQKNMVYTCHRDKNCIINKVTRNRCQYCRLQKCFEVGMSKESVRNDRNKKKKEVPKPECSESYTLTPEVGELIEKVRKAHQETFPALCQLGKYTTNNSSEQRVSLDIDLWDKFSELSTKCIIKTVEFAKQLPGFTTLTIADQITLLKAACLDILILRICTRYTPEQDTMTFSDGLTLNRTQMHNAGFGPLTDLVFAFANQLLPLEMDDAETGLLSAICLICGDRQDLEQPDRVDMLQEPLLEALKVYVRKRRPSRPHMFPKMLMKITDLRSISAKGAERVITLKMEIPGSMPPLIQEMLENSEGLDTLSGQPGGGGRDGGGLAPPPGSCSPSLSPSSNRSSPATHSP
Chain of human Retinoic Acid Receptor beta (RARb), RARB (gene 5915) (P10826 whole entry, looked up, the tested form may be a part): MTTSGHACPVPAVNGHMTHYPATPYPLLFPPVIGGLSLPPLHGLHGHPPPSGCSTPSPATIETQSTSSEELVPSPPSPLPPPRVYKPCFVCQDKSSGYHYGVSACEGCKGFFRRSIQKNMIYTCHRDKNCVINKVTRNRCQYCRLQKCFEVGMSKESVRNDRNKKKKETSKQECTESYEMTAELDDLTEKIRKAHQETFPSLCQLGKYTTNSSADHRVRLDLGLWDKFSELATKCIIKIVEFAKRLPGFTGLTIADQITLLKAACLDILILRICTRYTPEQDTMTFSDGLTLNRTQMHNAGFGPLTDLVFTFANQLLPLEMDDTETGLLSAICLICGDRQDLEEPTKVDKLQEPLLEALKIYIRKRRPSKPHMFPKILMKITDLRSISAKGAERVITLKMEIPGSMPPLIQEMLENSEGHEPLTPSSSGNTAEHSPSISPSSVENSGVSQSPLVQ
Chain of Myc proto-oncogene protein (Homo sapiens) (P01106 whole entry, looked up): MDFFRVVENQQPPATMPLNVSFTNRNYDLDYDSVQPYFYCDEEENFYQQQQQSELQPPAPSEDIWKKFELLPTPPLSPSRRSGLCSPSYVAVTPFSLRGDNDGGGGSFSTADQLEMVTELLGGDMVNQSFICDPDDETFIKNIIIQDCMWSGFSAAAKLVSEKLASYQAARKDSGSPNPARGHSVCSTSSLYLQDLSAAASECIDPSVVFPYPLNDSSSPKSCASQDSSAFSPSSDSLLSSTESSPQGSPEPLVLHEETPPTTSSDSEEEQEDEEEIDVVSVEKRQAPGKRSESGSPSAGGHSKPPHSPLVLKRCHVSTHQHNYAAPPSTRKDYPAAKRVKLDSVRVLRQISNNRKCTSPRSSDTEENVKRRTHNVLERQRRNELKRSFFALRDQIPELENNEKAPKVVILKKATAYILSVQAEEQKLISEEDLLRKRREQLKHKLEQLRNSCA
Chain of Nuclear respiratory factor 1 (Homo sapiens) (Q16656 whole entry, looked up): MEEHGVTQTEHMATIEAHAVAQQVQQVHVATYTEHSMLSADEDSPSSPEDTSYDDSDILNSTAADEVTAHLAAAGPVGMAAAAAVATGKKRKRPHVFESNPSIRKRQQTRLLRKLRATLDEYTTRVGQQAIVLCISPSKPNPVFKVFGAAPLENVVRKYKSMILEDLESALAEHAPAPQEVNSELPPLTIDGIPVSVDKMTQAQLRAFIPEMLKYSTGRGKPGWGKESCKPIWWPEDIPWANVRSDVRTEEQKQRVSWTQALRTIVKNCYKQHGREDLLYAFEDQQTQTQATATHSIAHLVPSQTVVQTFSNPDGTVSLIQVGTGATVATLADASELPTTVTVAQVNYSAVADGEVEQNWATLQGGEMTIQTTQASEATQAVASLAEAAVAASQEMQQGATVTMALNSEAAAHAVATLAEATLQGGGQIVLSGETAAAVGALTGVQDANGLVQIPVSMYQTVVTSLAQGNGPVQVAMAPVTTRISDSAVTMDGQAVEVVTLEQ
Chain of Cellular tumor antigen p53 (Homo sapiens) (P04637 whole entry, looked up): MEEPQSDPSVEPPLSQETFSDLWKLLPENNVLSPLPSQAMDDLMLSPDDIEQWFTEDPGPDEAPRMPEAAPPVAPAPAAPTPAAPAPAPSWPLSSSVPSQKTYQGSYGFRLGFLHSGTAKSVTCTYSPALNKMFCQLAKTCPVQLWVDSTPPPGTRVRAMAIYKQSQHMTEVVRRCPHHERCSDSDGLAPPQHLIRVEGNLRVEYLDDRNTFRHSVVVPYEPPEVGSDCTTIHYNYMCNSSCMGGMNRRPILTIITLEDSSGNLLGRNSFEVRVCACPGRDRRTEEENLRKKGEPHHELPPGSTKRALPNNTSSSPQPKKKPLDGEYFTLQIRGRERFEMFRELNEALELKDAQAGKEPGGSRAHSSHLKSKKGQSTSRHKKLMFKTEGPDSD
Chain of human Peroxisome Proliferator-activated Receptor alpha (PPARa), PPARA (gene 5465) (Q07869 whole entry, looked up, the tested form may be a part): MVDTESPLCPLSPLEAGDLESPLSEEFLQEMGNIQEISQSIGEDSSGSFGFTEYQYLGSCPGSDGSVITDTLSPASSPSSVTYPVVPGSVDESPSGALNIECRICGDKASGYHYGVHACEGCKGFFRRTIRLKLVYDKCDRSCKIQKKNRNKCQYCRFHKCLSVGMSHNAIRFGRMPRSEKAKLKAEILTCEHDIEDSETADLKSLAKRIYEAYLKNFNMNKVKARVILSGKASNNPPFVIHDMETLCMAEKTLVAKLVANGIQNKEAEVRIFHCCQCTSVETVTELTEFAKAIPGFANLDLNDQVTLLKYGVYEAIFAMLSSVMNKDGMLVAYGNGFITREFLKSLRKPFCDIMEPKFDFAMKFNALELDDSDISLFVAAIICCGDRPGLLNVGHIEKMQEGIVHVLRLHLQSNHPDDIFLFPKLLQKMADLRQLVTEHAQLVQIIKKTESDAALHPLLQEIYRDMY
Chain of Nuclear receptor subfamily 1 group I member 2 (Homo sapiens) (O75469 whole entry, looked up, the tested form may be a part): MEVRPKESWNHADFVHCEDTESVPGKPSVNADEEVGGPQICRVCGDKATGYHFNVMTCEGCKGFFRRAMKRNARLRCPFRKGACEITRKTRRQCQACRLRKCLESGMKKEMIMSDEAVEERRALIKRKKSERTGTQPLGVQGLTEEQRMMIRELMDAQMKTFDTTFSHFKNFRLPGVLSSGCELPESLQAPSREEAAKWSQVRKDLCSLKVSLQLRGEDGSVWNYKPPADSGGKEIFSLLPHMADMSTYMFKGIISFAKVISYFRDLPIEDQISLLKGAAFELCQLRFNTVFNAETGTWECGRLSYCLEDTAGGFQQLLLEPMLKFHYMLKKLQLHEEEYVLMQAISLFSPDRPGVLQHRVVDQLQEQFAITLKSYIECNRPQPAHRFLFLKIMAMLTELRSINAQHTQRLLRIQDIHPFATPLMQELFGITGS
Chain of Peroxisome proliferator-activated receptor gamma (Homo sapiens) (P37231 whole entry, looked up, the tested form may be a part): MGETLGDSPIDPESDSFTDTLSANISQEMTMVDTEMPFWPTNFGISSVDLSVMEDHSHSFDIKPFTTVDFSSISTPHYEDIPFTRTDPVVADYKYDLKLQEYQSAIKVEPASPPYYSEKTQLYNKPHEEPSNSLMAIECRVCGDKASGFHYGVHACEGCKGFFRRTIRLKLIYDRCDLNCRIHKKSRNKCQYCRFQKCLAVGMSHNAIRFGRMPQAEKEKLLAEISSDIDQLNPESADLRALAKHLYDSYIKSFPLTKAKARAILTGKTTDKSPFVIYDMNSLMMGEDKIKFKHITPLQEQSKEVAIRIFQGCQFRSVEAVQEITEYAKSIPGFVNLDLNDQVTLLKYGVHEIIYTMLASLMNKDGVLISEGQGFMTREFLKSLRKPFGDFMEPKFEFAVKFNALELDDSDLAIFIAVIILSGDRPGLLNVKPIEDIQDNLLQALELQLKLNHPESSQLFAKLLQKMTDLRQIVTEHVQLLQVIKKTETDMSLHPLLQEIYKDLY

CC(C1CC1)C(O)(Cn1cncn1)c1ccc(Cl)cc1 (configuration not stated)
not listed: [19] | [20]
inactive: all other assays above

CC(Oc1cccc(Cl)c1)C(=O)O (configuration not stated)
not listed: [3] | [7] | [14] | [16]
inactive: all other assays above

CCCSP(=O)(OCC)SCCC
active: [4] 40.9 µM
not listed: [3] | [6] | [7] | [11] | [12]
inactive: all other assays above

CCOP(=S)(OCC)Oc1ccc2c(C)c(Cl)c(=O)oc2c1
active: [4] 2.75 µM | [15] 2.3 µM | [16] 9.56 µM | [17] 3.94 µM
not listed: [3] | [20]
inactive: all other assays above

CON=C(C(=O)OC)c1ccccc1CON=C(C)c1cccc(C(F)(F)F)c1
active: [3] 73.1 µM | [4] 15.7 µM | [5] 13.5 µM | [10] 2.78 µM
not listed: [16] | [19] | [20]
inactive: all other assays above

CCc1cnc(C2=NC(C)(C(C)C)C(=O)N2)c(C(=O)O)c1 (configuration not stated)
not listed: [3] | [6] | [11] | [12] | [15] | [17] | [18] | [20]
inactive: all other assays above

COP(=O)(OC)OC(Br)C(Cl)(Cl)Br (configuration not stated)
active: [7] 16.3 µM | [8] 31.7 µM | [9] 29.7 µM | [10] 33.2 µM | [13] 36.4 µM
not listed: [3] | [6] | [11] | [14] | [16] | [17]
inactive: all other assays above

CC(C)=CC1C(C(=O)OCN2C(=O)C3=C(CCCC3)C2=O)C1(C)C (configuration not stated)
inactive: [1] | [19] | [2] | [6] | [10] | [11] | [13]
active: [4] 16.2 µM | [5] 35.4 µM | [8] 15.5 µM | [9] 14.4 µM | [17] 40.2 µM
